PubChem BioAssay
The source made the active and inactive calls.

Legend:
[1] = small molecules captured by biotinylated probe aFSTL3 – biochemical, small-molecule microarray, fluorescence 635/667, stem cell growth factor project, primary screen (AID 1064); conditions: higher = more signal;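 note: measures binding of the biotinylated anti-FSTL3 antibody to printed compounds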
[2] = binders from COS7 lysate, DM2A8 probe, primary screen, torsin A project, cell lysate, small-molecule microarray, fluorescence 635/667 (AID 1065); conditions: higher = more signal, COS7 lysate expressing mutant human TOR1A
[3] = small molecules captured by biotinylated probe aFGF2 – biochemical, small-molecule microarray, fluorescence 635/667, stem cell growth factor project, primary screen (AID 1067); conditions: higher = more signal;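 note: measures binding of biotinylated aFGF2 protein to printed compounds on slides; z-score merges feature fluorescence and signal-to-noise across triplicate slides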
[4] = small molecules captured by biotinylated probe aFGF10 – biochemical, small-molecule microarray, fluorescence 635/667, stem cell growth factor project, primary screen (AID 1071); conditions: higher = more signal;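 note: score merges 667 nm spot intensity and signal to noise from triplicate slides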
[5] = molecular target: Neurogenic locus notch homolog protein 2 (Homo sapiens) (UniProt Q04721); assay: small molecules binding Notch2 protein – biochemical, small-molecule microarray, 635 nm fluorescence, stem cell growth factors, primary screen (AID 1073); conditions: higher = more signal
Sequence of Neurogenic locus notch homolog protein 2 (Homo sapiens) (Q04721 whole entry, looked up, canonical isoform): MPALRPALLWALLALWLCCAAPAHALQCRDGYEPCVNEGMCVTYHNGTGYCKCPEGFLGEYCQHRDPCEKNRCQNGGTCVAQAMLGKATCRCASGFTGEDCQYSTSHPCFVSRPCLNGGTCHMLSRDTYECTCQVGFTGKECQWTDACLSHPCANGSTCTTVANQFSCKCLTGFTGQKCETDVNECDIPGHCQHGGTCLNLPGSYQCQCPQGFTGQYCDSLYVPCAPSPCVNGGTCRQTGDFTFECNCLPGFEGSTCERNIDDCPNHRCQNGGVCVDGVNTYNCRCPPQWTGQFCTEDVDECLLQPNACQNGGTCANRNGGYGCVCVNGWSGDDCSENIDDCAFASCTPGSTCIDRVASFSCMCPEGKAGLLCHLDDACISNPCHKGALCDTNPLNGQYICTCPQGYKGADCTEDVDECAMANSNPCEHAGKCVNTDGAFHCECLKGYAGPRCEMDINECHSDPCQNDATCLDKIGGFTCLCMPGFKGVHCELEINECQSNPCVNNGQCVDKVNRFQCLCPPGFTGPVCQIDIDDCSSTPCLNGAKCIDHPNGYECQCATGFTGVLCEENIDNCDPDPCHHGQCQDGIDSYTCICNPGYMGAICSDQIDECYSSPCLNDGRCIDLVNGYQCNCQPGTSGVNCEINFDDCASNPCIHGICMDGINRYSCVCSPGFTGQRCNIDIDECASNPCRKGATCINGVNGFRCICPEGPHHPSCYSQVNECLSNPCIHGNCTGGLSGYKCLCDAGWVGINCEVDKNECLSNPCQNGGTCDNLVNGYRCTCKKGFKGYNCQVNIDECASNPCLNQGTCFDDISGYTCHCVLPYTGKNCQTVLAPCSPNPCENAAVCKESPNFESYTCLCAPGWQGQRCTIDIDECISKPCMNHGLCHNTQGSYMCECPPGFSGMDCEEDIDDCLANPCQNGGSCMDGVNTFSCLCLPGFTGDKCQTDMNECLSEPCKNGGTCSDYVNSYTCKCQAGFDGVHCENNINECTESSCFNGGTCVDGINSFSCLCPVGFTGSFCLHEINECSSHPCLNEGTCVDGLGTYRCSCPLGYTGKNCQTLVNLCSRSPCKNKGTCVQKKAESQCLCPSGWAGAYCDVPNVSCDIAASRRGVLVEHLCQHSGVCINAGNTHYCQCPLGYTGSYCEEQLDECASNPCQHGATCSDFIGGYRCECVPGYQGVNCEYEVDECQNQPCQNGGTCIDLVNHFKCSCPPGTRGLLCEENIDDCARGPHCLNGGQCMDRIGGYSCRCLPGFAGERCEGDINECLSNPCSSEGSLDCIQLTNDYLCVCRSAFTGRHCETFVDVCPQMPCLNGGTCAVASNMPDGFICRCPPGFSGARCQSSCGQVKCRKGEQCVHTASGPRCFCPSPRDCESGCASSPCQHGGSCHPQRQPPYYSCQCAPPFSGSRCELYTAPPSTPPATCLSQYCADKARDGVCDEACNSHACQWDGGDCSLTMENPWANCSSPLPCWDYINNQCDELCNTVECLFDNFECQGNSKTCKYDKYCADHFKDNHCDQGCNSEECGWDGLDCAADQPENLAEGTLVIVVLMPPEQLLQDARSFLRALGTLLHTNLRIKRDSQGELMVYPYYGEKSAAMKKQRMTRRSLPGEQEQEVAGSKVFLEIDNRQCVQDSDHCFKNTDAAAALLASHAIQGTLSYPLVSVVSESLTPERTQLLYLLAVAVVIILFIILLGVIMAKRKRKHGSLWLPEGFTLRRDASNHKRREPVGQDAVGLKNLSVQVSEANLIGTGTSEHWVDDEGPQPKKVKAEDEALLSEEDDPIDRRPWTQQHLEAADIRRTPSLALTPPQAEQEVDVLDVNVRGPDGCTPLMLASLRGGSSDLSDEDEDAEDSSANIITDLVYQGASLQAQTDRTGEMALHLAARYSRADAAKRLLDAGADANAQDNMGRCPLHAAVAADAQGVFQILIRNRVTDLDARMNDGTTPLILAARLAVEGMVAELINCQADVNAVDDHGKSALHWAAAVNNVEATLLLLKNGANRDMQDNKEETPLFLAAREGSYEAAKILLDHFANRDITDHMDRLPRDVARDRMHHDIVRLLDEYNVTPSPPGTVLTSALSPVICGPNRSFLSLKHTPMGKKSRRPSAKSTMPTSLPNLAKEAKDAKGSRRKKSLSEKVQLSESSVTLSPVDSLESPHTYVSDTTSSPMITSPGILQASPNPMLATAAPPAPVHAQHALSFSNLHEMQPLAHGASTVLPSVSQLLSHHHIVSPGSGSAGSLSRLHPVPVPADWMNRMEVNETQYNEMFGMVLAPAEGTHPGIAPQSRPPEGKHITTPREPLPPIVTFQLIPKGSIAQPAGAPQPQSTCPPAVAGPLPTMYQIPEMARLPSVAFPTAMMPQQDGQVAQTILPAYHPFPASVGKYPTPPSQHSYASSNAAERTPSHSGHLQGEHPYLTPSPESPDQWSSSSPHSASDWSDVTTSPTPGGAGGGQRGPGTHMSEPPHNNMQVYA

[6] = molecular target: Pro-neuregulin-1, membrane-bound isoform (Homo sapiens) (UniProt Q02297); assay: small molecules binding neuregulin-1 protein – biochemical, small-molecule microarray, fluorescence 635/667, psychiatric disease protein project, primary screen (AID 1075); conditions: NRG1 binding, 635 nm fluorescence, higher = more signal;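 note: score combines 667 nm spot fluorescence with signal to noise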
Sequence of Pro-neuregulin-1, membrane-bound isoform (Homo sapiens) (Q02297 whole entry, looked up, the tested form may be a part, canonical isoform): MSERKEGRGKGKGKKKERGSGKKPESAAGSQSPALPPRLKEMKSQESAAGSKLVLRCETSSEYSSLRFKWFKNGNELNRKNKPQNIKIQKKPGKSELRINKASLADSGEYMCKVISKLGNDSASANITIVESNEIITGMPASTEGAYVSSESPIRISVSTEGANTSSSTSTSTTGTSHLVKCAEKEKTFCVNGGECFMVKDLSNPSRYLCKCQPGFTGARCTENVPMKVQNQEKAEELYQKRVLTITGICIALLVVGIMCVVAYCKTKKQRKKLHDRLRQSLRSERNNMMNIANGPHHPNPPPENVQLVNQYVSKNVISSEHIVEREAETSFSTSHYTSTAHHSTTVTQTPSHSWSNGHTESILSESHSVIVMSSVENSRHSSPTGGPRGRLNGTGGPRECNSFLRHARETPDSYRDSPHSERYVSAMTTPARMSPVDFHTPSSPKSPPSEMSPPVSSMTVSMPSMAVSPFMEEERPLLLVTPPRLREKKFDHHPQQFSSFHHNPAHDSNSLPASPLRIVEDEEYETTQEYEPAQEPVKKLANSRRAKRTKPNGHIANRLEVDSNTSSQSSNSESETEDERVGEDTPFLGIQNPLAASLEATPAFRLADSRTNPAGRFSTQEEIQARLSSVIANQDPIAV

[7] = test system: Neuregulin-1 EGF-like domain; assay: small molecules binding NRG1 EGF domain – biochemical, small-molecule microarray, 635 nm fluorescence, primary screen (AID 1081); conditions: higher = more signal;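 note: binding of the protein to compounds printed on small-molecule microarray slides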
[8] = FRG1 expression reporter modulators in myotubes – cell-based, C2C12 myotubes, firefly/Renilla luciferase, luminescence, FRG1 inhibition for FSHD, primary screen (AID 1084); conditions: FRG1 promoter luciferase, higher = more signal, called active from +8 up or from −8 down
[9] = small molecules captured by biotinylated probe aFST – biochemical, small-molecule microarray, fluorescence 635/667, stem cell growth factor project, primary screen (AID 1086); conditions: higher = more signal;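 note: score merges 667 nm fluorescence with signal-to-noise of each printed compound spot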
[10] = binders of probe aHhip on microarray, primary screen, stem cell growth factor project, biochemical, small-molecule microarray, fluorescence 635/667 (AID 1087); conditions: higher = more signal;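 note: score merges spot fluorescence at 667nm with spot signal to noise ratio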
[11] = test system: PRMT1 (protein arginine N-methyltransferase 1); assay: small molecules binding arginine methyltransferase PRMT1 – biochemical, small-molecule microarray, 635 nm fluorescence, primary screen (AID 1088); conditions: higher = more signal;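 note: binding of Prmt1 protein to compounds spotted on small-molecule microarray slides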
[12] = growth effects on S. cerevisiae YJM789 – YJM789 clinical isolate, OD600, 24 h, basal, primary screen (AID 1089); conditions: higher = more signal, called active from +8 up or from −8 down;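 note: growth of clinical yeast isolate S. cerevisiae YJM 789 seeded 1000 cells per well; test concentration not given here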
[13] = S. pombe growth modifiers, basal conditions – strain 972, OD600, 24 h, no modulator, primary screen (AID 1090);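 note: basal condition with compound alone and no growth modifier present; test concentration not given here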; conditions: S. pombe 972 growth, higher = more signal, called active from +8 up or from −8 down
[14] = budding yeast growth modifiers under rapamycin – strain BY4716, OD600, 96 h, primary screen (AID 1091); note: test concentration not given here; conditions: S. cerevisiae BY4716 + rapamycin, higher = more signal, called active from +8 up or from −8 down
[15] = molecular target: Torsin-1A-interacting protein 2 (Homo sapiens) (UniProt Q8NFQ8); assay: small molecules binding lysate-expressed LULL1 – cell lysate, human LULL1 lysate, 635/667 nm fluorescence, primary screen (AID 1092); conditions: small-molecule microarray, hLULL1 lysate binding, 635 nm fluorescence; higher = more signal;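 note: probe is lysate of COS7 cells overexpressing human LULL1; score merges per-feature 667 nm fluorescence with signal-to-noise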
Sequence of Torsin-1A-interacting protein 2 (Homo sapiens) (Q8NFQ8 whole entry, looked up): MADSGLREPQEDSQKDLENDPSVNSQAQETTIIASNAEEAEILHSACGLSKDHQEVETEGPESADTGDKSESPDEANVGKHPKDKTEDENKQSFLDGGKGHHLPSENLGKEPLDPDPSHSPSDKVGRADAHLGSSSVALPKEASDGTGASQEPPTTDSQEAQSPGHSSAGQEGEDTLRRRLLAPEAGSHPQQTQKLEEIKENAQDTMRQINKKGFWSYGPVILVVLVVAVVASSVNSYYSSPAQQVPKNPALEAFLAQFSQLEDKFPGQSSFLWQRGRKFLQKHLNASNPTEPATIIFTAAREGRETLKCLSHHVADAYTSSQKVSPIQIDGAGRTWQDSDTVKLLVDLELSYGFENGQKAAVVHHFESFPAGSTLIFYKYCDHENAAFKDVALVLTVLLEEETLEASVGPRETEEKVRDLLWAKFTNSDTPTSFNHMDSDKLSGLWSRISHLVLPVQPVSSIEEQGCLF

[16] = optical density change of DRC41 E. coli – strain DRC41, OD650, 24 h, E. coli filamentation project, primary screen (AID 1093);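 note: MC1000 strain lacking acrAB efflux and sulA so SOS filamentation is blocked; test concentration not given here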; conditions: E. coli DRC41 growth, higher = more signal, called active from +8 up or from −8 down
[17] = probe aLefty2 binding to arrayed compounds – biochemical, biotinylated probe, 635/667 nm fluorescence, primary screen (AID 1094); conditions: small-molecule microarray, higher = more signal;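 note: score merges spot fluorescence near 667 nm with spot signal-to-noise ratio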
[18] = test system: Noggin (protein binding on small-molecule microarray); assay: small molecules binding Noggin protein – biochemical, 635/667 nm fluorescence, primary screen (AID 1095); conditions: 635 nm fluorescence, higher = more signal;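 note: score merges 667 nm feature fluorescence with signal to noise over triplicate slides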
[19] = molecular target: Neurogenic locus notch homolog protein 3 (Homo sapiens) (UniProt Q9UM47); assay: small molecules binding NOTCH3 protein – biochemical, 635/667 nm fluorescence, primary screen (AID 1096); conditions: small-molecule microarray, 635 nm fluorescence, higher = more signal
[20] = probe aEGFR binding to arrayed compounds – biochemical, biotinylated probe, 635/667 nm fluorescence, primary screen (AID 1097); conditions: small-molecule microarray, higher = more signal;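 note: probe is a biotinylated anti-EGFR antibody binding compounds printed on slides; score combines fluorescence near 667 nm and signal to noise of each spot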

Structure (SMILES) | composite z-score [1] | composite z-score [2] | composite z-score [3] | composite z-score [4] | composite z-score [5] | composite z-score [6] | composite z-score [7] | z-score [8] | composite z-score [9] | composite z-score [10] | composite z-score [11] | z-score [12] | z-score [13] | z-score [14] | composite z-score [15] | z-score [16] | composite z-score [17] | composite z-score [18] | composite z-score [19] | composite z-score [20]
C[C@]1(C(=O)O)c2ccccc2C(=O)N(Cc2cc(F)cc(C(F)(F)F)c2)[C@H]1c1ccc(CO)cc1 | -0.25 | -0.205 | -0.0887 | 0.0859 | 0.361 | 0.233 | 0.936 | -0.163 (inactive) | 0.436 | -0.268 | 0.413 | -0.994 (inactive) | -1.3 (inactive) | -1.9 (inactive) | 1.64 | 0.581 (inactive) | -0.153 | 1.04 | 0.137 | -0.115
COc1ccc([Si](C)(C)[C@@H]2[C@@H](CC(=O)N3CCC[C@H]3CO)O[C@]3(C(=O)N(Cc4ccc(N5CCOC5=O)cc4)c4ccccc43)[C@H]2C)cc1 | -0.29 | 0.59 | -0.155 | -0.0087 | 0.01 | 0.717 | 1.01 | -2.49 (inactive) | 0.138 | -0.0994 | 1.45 | -3.35 (inactive) | -1.13 (inactive) | -0.356 (inactive) | 2.72 | 0.985 (inactive) | -0.242 | 1.46 | 0.912 | -0.188
C[C@@H]1NC(=O)C([C@@H](C)OCc2ccccc2)NC(=O)[C@@]23C(=O)N[C@@H](Cc4ccccc4)C2[C@H](C)[C@@]2(C)O[C@H]2C3/C=C/C/C=C\CNC1=O (stereo not given in full) | -0.439 | -0.328 | -0.0578 | 0.341 | -0.0879 | 0.671 | 0.503 | -0.116 (inactive) | -0.502 | -0.236 | -0.448 | 0.35 (inactive) | -0.258 (inactive) | 0.186 (inactive) | -0.327 | -1.07 (inactive) | -0.205 | -0.0322 | 0.177 | -0.109
CC1CC/C=C\[C@H]2OC34C=CCN(c5ccc(Cl)cc5)C(=O)[C@H]3N(CCCCCCO)C(=O)[C@]4(C)C2C(=O)O1 (stereo not given in full) | -0.147 | -0.965 | -0.176 | -0.219 | -0.705 | 0.639 | 1.52 | 0.975 (inactive) | -0.56 | -0.204 | -0.106 | -0.0412 (inactive) | -0.884 (inactive) | 0.187 (inactive) | 0.995 | 0.206 (inactive) | -0.233 | -0.914 | -0.277 | -0.314
CC1=C([C@H](O)CCc2ccccc2)[C@H](CO)n2c(=O)n(-c3ccccc3)c(=O)n2C1 | -0.312 | -0.322 | -0.159 | 0.0052 | -0.371 | -0.355 | -0.56 | -0.973 (inactive) | -0.429 | -0.236 | -0.0416 | -1.02 (inactive) | -1.03 (inactive) | -0.539 (inactive) | -0.478 | 1.87 (inactive) | -0.355 | 0.0865 | -0.696 | -0.211
N#Cc1ccc(-c2cccc(=O)o2)cc1 | -0.5 | 0.316 | -0.103 | 0.248 | 0.601 | 0.114 | 0.678 | 0.563 (inactive) | 0.445 | -0.166 | 1 | -0.24 (inactive) | -0.537 (inactive) | 0.805 (inactive) | 0.552 | -0.675 (inactive) | -0.212 | 0.671 | 0.718 | -0.0794
CC1CC/C=C\[C@H]2OC34C=CCN(C(C)(C)C)C(=O)[C@H]3N(CCCO)C(=O)[C@@H]4C2C(=O)O1 (stereo not given in full) | 0.142 | -0.0052 | -0.0063 | 0.716 | -0.858 | 0.647 | 1.28 | -0.281 (inactive) | 0.182 | -0.169 | -0.672 | 0.884 (inactive) | 0.743 (inactive) | 1.14 (inactive) | 1.86 | 0.545 (inactive) | -0.214 | -0.556 | -0.281 | -0.249
COC(=O)C(CC#Cc1ccc2c(c1)[C@]1(C(=O)N2)[C@H](C(=O)NC[C@H](O)c2ccccc2)[C@H]2C(=O)O[C@H](c3ccccc3)[C@H](c3ccccc3)N2[C@@H]1c1ccccc1OCCO)C(=O)OC | -0.266 | 0.423 | -0.0996 | 0.558 | 1.08 | 1.27 | 1.3 | 0.0111 (inactive) | 0.254 | 0.0749 | 1.54 | 2.15 (inactive) | -0.247 (inactive) | 2.59 (inactive) | 2.89 | 2.13 (inactive) | -0.0598 | 0.8 | 1.12 | -0.0332
O=C1NC(=O)C2C1C=CC(C(O)c1ccc(B(O)O)cc1)N2Nc1ccc(Cl)cc1Cl (stereo not given) | -0.144 | -0.397 | -0.0095 | 0.454 | 1.11 | 1.16 | 0.955 | 0.402 (inactive) | 0.514 | -0.0645 | -0.201 | 1.33 (inactive) | -0.229 (inactive) | 0.715 (inactive) | 1.71 | -0.758 (inactive) | 0.126 | -0.255 | 0.287 | -0.0238
C=CCC(OC(C)=O)[C@@H]1[C@@H](N(Cc2cc3ccccc3o2)C(=O)c2cccc3ccccc23)c2cc(OCCCO)ccc2N1C(=O)c1ccc2ccccc2n1 (stereo not given in full) | 1.68 | 0.27 | -0.116 | 0.0823 | 0.16 | -0.0193 | -0.112 | -1.53 (inactive) | -0.061 | -0.125 | 0.109 | 0.472 (inactive) | -0.8 (inactive) | 0.12 (inactive) | 0.588 | 1.06 (inactive) | -0.0285 | 0.728 | -0.127 | -0.182
